# Screening data: PubChem, National Center for Advancing Translational Sciences (NCATS)
# SMN2 splice enh: SMN2 splice variant enhancement. 2.8% of 210,000 active. Potency, µM (highest dose often 46.1 µM), for inactives: at the highest dose activity change, positive = activation, hits mostly activators. AID 1458. HEK293 SMN2-luciferase splicing reporter, luminescence, 30-36 h; also: % of control where 0% means no effect; nearly all actives have a fitted effect of over 55% in size
#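 HEK293 cells carry an SMN2 […]–luciferase reporter in which exon 7 inclusion puts luciferase in frame. Cells were plated 10-12 h before compound addition, then incubated 30-36 h at 37C. ONE-Glo luminescence was read; sodium butyrate at 4.5 mM final served as control.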
# ELG1 DNA repair: ELG1-dependent DNA repair inhibition; HEK293T ELG1-luciferase reporter, luminescence, 16 h; DNA damage induced by 5-fluorouridine; Potency, µM (series often up to 46.1 µM), for inactives: at the top dose activity change, negative = inhibition, hits mostly inhibitors; 2.3% of 330,000 active; AID 504467; also: % is scaled to controls: 0 for no effect and ±100 for the full control effect; nearly all actives have a fitted effect of over 55% in size
#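 Quantitative HTS, concentration-response format. 2,000 cells/well co-treated with 5-fluorouridine and compound, 16 hr in 5% CO2 at 37 °C; ONE-Glo luminescence read after 30 min.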
# NPC1 promoter act: NPC1 promoter activation | Huh7 NPC1 promoter luciferase reporter, 24 h | Potency, µM (doses to about 9.22 µM), for the others: at the top dose activation, most hits filed as activators | 2.4% of 320,000 active; also: % of control where 0% means no effect; nearly all actives have a fitted effect of over 60% in size
#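 Stably transfected Huh7 (NPC1 promoter→luciferase), 1500 cells/well in Opti-MEM + 10% FBS, 2 h settle, then compound 24 h at 37 °C. Luminescence after 10 min with Amplite reagent.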
# Rab9 prom act: Rab9 promoter activation; Huh7 Rab9 promoter-luciferase reporter, luminescence, 24 h; Potency, µM (doses to about 9.22 µM), inactives show at the top dose activation, negative = inhibition, usual class: activators; 2.8% of 320,000 active; also: % of control where 0% means no effect; nearly all actives have a fitted effect of over 60% in size
#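 Stable Rab9-luc Huh7, 1500 cells/well, 2 h settle; cmpd in DMSO, 24 h, 37 °C/5% CO2; luciferase reagent 10 min RT; luminescence.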
# FLuc counter: firefly luciferase modulation, counter-screen for miR-21 project; AID 588342; Potency, µM (doses to about 57.5 µM), for inactives: top-dose activity change, negative = inhibition, hits mostly inhibitors; purified FLuc, Km substrates, luminescence inhibition; 6.9% of 360,000 active;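 also: plate controls were vehicle for no effect and reference inhibitor for full effect; nearly all actives have a fitted effect of over 55% in size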
# Target sequence (P08659 whole entry, looked up): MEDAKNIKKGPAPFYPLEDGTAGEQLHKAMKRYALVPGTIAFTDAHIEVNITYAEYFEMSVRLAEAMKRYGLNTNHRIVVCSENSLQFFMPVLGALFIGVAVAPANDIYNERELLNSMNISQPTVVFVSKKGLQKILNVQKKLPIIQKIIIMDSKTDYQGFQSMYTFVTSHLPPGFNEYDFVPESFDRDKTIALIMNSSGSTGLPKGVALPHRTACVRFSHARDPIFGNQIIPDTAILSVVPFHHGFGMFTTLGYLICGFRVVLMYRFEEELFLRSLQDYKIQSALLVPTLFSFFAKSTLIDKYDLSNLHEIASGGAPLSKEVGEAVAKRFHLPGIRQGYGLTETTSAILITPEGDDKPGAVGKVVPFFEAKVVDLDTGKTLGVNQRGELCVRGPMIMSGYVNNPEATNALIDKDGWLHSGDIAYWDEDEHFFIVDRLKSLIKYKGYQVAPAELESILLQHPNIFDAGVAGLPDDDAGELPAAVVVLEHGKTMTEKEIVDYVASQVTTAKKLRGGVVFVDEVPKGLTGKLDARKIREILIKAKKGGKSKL
#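 Purified P. pyralis luciferase (10nM final) with 10uM D-luciferin and 10uM ATP (Km levels) in 50mM Tris acetate pH 7.5, 10mM Mg acetate, 0.01% Tween-20, 0.05% BSA; qHTS 6-point titration, ~60 µM downward; luminescence read.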
# ELG1 genotox: induces genotoxicity in HEK293T cells with luciferase-tagged ELG1. HEK293T ELG1-luciferase reporter, luminescence, 16 h. Potency, µM (highest dose often 46 µM), for the others: top-dose activity change, positive = activation, most hits filed as activators. 1.3% of 330,000 active. AID 504466; also: % of control where 0% means no effect; nearly all actives have a fitted effect of over 60% in size
#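 16 hr compound incubation (37 °C, 5% CO2) of HEK293T cells carrying luciferase-tagged ELG1; luciferase then measured by ONE-Glo luminescence after 30 min at RT.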
# * marks the source's active call; other numbers are inactive results; ? = inconclusive; / = no result given; ! = not active in a repeat; [ ] = dose if it differs, or a comment. Compounds with a hit are over-represented: about 9.4% of the library has one in this group of screens. Calls follow the shape of the dose curve; as a rule, active = well fitted curve in the direction sought with a large enough effect; inconclusive = small, poorly fitted or top-dose-only effect, or another doubt; inactive = no such curve, though single readings can be large; an effect the other way counts as inactive or inconclusive. Potency is read from the fitted curve at half-maximal effect.
SMILES,SMN2 splice enh,ELG1 DNA repair,NPC1 promoter act,Rab9 prom act,FLuc counter,ELG1 genotox
COc1ccc(C(=O)Oc2c(CN3CCOCC3)cc(Cl)c3cccnc23)cc1,-72.6%,?,1.0%,0.4%,1.0%,-11.3%
Cc1cc(C)cc(C(=O)Nc2ccc(N3CCN(C(=O)c4ccco4)CC3)cc2)c1,/,20.6µM*,-5.1%,1.0%,-2.0%,-29.8%
Cc1c(C(=O)N2CCOCC2)oc2ccccc12,/,?,-2.0%,-0.5%,-2.0%,2.5%
O=C(NCc1ccc(F)cc1)c1ccc(NC(=O)N2CC3CCCN3c3ccccc32)cc1 (centres undefined),-4.3%,/,/,/,-12.0%,/
CC1=NN(c2nc(-c3ccc(F)cc3)cs2)C(=O)C1,-6.4%,11.3%,0.1%,2.1%,16.9µM*,1.9%
COc1ccccc1CCNC(=O)c1cc(COc2cccc(C(F)(F)F)c2)on1,/,-0.1%,0.7%,-4.5%,1.1%,-2.2%
Cc1ccsc1/C=N/NC(=O)C(N)=O,?,?,0.6%,15.9%,?,-12.6%
O=C(COC(=O)c1cc(S(=O)(=O)N2CCCCC2)ccc1N1CCOCC1)c1ccc(F)cc1,/,10.3µM*,-0.2%,-1.9%,-0.6%,1.2%
O=c1oc2c(CN3CCOCC3)c(O)ccc2c2c1CCCC2,-15.3%,-4.6%,23.3%,-2.0%,0.2%,-14.0%
Cc1ccc(OCC(=O)N(Cc2ccc(N(C)C)cc2)CC2CCCO2)cc1C (centres undefined),2.8%,/,/,/,4.5%,/
COc1ccc2c(c1)CCc1sc(NC(=O)c3cccc(Br)c3)nc1-2,/,/,/,/,-12.9%,/
Cc1ccc(C(=O)Nc2nc(C)c(C(=O)Nc3ccc4c(c3)CCC4)s2)cc1,5.62µM*,?,-12.5%,-4.2%,15.1µM*,18.4µM*
N#C/C(C(=O)c1ccccc1)=C1/CCCCCN1,?,?,?,2.51µM*,21.3µM*,?
O=C(NCc1ccco1)c1cc(=O)c2ccccc2o1,1.7%,-1.2%,-5.6%,-5.3%,-4.0%,-4.4%
CCC(=O)N1CC2(CC(c3cccc(NC(=O)COc4ccc(Cl)cc4)c3)=NO2)C[C@@H]1C(N)=O (some centres undefined),/,-9.5%,1.8%,-2.4%,16.9µM*,-3.3%
O=C(COC(=O)c1ccccc1F)NC1CCCC1,/,15.9%,-2.5%,-1.0%,23.9µM*,1.1%
O=C(O)c1ccc(/C=N/Nc2nc3ccccc3[nH]2)cc1,/,16.3%,12.9%,9.1%,?,-0.7%
Cc1ccc(C(=O)NC(=S)NCC(=O)c2ccccc2)cc1,25.1%,25.0%,14.0%,24.7%,?,4.8%
Cc1ccc(NC(=O)c2ccccc2F)cc1S(=O)(=O)N1CCCCCC1,-14.7%,?,0.9%,-12.0%,-16.5%,-8.7%
Nc1nccc(-c2cc(-c3ccc(Cl)cc3Cl)no2)n1,/,?,0.355µM*,0.316µM*,0.675µM*,?
O=C(CN1C(=O)COc2ccc(Cl)cc21)Nc1ccc(F)cc1,3.2%,/,/,/,-3.0%,/
O=C(CN1Cc2ccccc2C1=O)Nc1cc(F)ccc1F,/,/,/,/,-5.2%,/
COc1ccc(S(=O)(=O)Nc2ccc(-c3ccc4nncn4n3)cc2)c(OC)c1,/,6.5%,-3.6%,-0.9%,2.7%,1.4%
CCN(CC)CCCCCCCCOC(=O)c1cc(OC)c(OC)c(OC)c1,21.6%,?,-11.4%[46.1 µM],-16.3%[46.1 µM],6.8%,18.3µM*
Nc1c(C(=O)Nc2cccc(F)c2)nnn1-c1ccc2c(c1)OCCO2,/,?,0.1µM*,0.316µM*,0.601µM*,0.651µM*
SMILES,SMN2 splice enh,ELG1 DNA repair,NPC1 promoter act,Rab9 prom act,FLuc counter,ELG1 genotox
COc1cc(OC)cc(C(=O)Nc2cccc(-c3cn4cccnc4n3)c2)c1,/,/,/,/,-16.8%,/
O=C(CN1C(=O)CCC1=O)Nc1nc(-c2ccccn2)cs1,-22.6%,-16.3%,-0.2%,-6.4%,-9.8%,-1.9%
CCCc1c(C(=O)N/N=C/C(C)=C/c2ccccc2)nnn1-c1nonc1N,/,?,12.9%,13.9%,2.39µM*,7.1%
NC(=O)CSc1nc(-c2ccccc2Cl)ns1,?,?,?,3.16µM*,?,12.9%
CC#CCN1c2ccccc2[C@]23C[C@@H](C(=O)OC)N(S(=O)(=O)c4ccc(OC)cc4)C2=NC(C(=O)OC)=C(C(=O)OC)[C@H]13,1.8%[9.22 µM],/,/,/,/,/
Cc1ccnc(NC(=O)c2ccc3c(c2)S(=O)(=O)c2ccccc2C3=O)c1,/,?,?,23.9%,15.1µM*,6.8%
Cc1cc(-n2c(C)nc3ccccc3c2=O)ccc1NC(=O)c1ccc(C)c([N+](=O)[O-])c1,/,/,/,/,-14.5%,/
Cc1ccc(NC(=O)COc2ccccc2C(N)=O)cc1S(=O)(=O)N1CCCCCC1,/,?,-22.1%,-25.8%,23.9µM*,-3.0%
Cc1ccc(/C=C2\Sc3ccccc3C2=O)s1,?,?,?,?,0.426µM*,?
CC(C)c1ccc(NC(=O)C2CCCN(S(=O)(=O)c3cccc4nsnc34)C2)cc1 (centres undefined),0.7%,/,/,/,-1.7%,/
COc1ccc(NCc2c(O)ccc3ccccc23)cc1,-9.6%[9.22 µM],/,/,/,/,/
Cc1ccc(C(=O)Nc2ccccc2C(=O)Nc2ccccn2)cc1Cl,/,-16.8%,2.3%,16.9%,5.36µM*,3.0%
COc1cccc(N2CCN(C(=O)c3ccc4c(Cl)c5c(nc4c3)CCCC5)CC2)c1,-0.4%,/,/,/,-6.1%,/
CC(=O)[C@]1(O)Cc2c(O)c3c(c(O)c2[C@@H](O[C@H]2C[C@H](N)[C@H](O)[C@H](C)O2)C1)C(=O)c1ccccc1C3=O,-68.8%,/,-37.3%[46.1 µM],-43.7%[46.1 µM],/,/
CC(=O)N1CCN(c2ccc(Nc3ncnc4c3oc3ccccc34)cc2)CC1,-43.1%,?,18.5%,12.6%,23.9µM*,-10.1%
COc1ccc(CCNC(=O)CCc2cn(C)c3ccccc23)c(OC)c1OC,/,-1.3%,-4.1%,-0.7%,-2.2%,-1.8%
CCc1ccc2oc(-c3cc(N)ccc3Cl)nc2c1,?,?,3.98µM*,2.51µM*,0.239µM*,2.06µM*
Cc1ccc(C)c(N(CC(=O)NCc2ccco2)C(=O)CCC(=O)Nc2nccs2)c1,/,3.6%,-0.5%,0.2%,-0.1%,-0.6%
Cc1ccc(-n2nc(C)c3c2OC(N)=C(C#N)C3c2ccco2)cc1 (centres undefined),15.3%,?,2.4%,17.3%,1.69µM*,8.1%
CC(=O)c1csc(COc2ccc(Cl)cc2)n1,/,?,0.891µM*,0.794µM*,23.9µM*,?
Cc1ccc(-c2cc(C(=O)Nc3cc(C)on3)c3ccccc3n2)cc1,3.0%,-0.4%,-1.3%,5.8%,-13.5%,-0.1%
COc1cccc(N2CCN(C(=O)c3cnc4c(-c5ccc(F)cc5)c(C)nn4c3C)CC2)c1,/,/,/,/,-10.4%,/
COc1ccc(-c2nnc(SCC(=O)Nc3cc(C)on3)o2)cc1,20µM*,?,15.9%,26.6%,-9.4%,12.0%
COc1cc(SC)ccc1C(=O)Nc1ccc2c(c1)OCO2,11.2µM*,?,0.891µM*,1.58µM*,1.35µM*,2.59µM*
Cc1ccc(-c2cc(C(=O)Nc3cc(C)ccc3C)[nH]n2)c(O)c1,12.0%,?,18.5%,?,0.6%,9.7%
